{
  "source": "ChEMBL document CHEMBL5606460",
  "about": "“ASAP - DENV-2 NS2B-NS3 protease fluorescence single point” (2024)",
  "molecular_target": "Genome polyprotein (dengue virus type 2) (UniProt P29990)",
  "key": {"[1]": {"conditions": "Thailand/16681/1984, Concentration 25.0 uM, Number of replicates 1.0"}},
  "note": "Out of some 2,000 compounds screened, about 110 (5.5%) showed an effect of 50% or more. The full list was thinned out, with strong results kept by preference.",
  "data": [
    {"smiles": "O=Cc1ccc(N2CCC(C(=O)NC3CN(C(c4ccccc4)c4ccccc4)C3)CC2)cc1", "values": [
      {"measurement": "inhibition", "setting": "[1]", "value": 2.62, "unit": "%"}
    ]},
    {"smiles": "CC(C)N(C[C@H](O)COc1ccc(CC(N)=O)cc1)C(=O)C1CCN(c2ccc(C=O)cc2)CC1", "values": [
      {"measurement": "inhibition", "setting": "[1]", "value": 13.4, "unit": "%"}
    ]},
    {"smiles": "Cc1ccc(S(N)(=O)=O)c(NCc2ccc(N3CCN(C)CC3)cc2)c1", "values": [
      {"measurement": "inhibition", "setting": "Thailand/16681/1984, Concentration 49.5 uM, Number of replicates 2.0, Standard deviation 0.9591550294519122 %", "value": -0.337, "unit": "%"},
      {"measurement": "inhibition", "setting": "Thailand/16681/1984, Concentration 99.01 uM, Number of replicates 2.0, Standard deviation 0.6629248720953049 %", "value": 1.24, "unit": "%"},
      {"measurement": "inhibition", "setting": "Thailand/16681/1984, Concentration 198.0 uM, Number of replicates 2.0, Standard deviation 0.09920698004573132 %", "value": 1.03, "unit": "%"}
    ]},
    {"smiles": "CCc1ccc(CN(CC(C)C)C(=O)C2CCN(c3ccc(C=O)cc3)CC2)cc1", "values": [
      {"measurement": "inhibition", "setting": "[1]", "value": 13.3, "unit": "%"}
    ]},
    {"smiles": "O=Cc1ccc(N2CCC(C(=O)Nc3ccccc3Sc3ccccc3)CC2)cc1", "values": [
      {"measurement": "inhibition", "setting": "[1]", "value": 12.1, "unit": "%"}
    ]},
    {"smiles": "NC(=O)c1ccccc1NS(=O)(=O)c1ccc(Oc2ccccc2Cl)cc1", "values": [
      {"measurement": "inhibition", "setting": "Thailand/16681/1984, Concentration 49.5 uM, Number of replicates 2.0, Standard deviation 0.6673279112123895 %", "value": 5.67, "unit": "%"},
      {"measurement": "inhibition", "setting": "Thailand/16681/1984, Concentration 99.01 uM, Number of replicates 2.0, Standard deviation 2.0636931261780913 %", "value": 38.8, "unit": "%"},
      {"measurement": "inhibition", "setting": "Thailand/16681/1984, Concentration 198.0 uM, Number of replicates 2.0, Standard deviation 0.3870011295715193 %", "value": 81.3, "unit": "%"}
    ]},
    {"smiles": "CNC(=O)c1cc(Cl)ccc1NS(=O)(=O)c1ccc(F)c(C(=O)N2CCCC2)c1", "values": [
      {"measurement": "inhibition", "setting": "Thailand/16681/1984, Concentration 49.5 uM, Number of replicates 2.0, Standard deviation 0.7714528805703116 %", "value": -4.6, "unit": "%"},
      {"measurement": "inhibition", "setting": "Thailand/16681/1984, Concentration 99.01 uM, Number of replicates 2.0, Standard deviation 1.6986403894371052 %", "value": -2.1, "unit": "%"},
      {"measurement": "inhibition", "setting": "Thailand/16681/1984, Concentration 198.0 uM, Number of replicates 2.0, Standard deviation 1.4542094148600992 %", "value": 1.16, "unit": "%"}
    ]},
    {"smiles": "O=C(c1cc(Cl)ccc1NS(=O)(=O)c1ccc(Oc2ccccc2Cl)cc1)N1CCC[C@H](O)C1", "values": [
      {"measurement": "inhibition", "setting": "Thailand/16681/1984, Concentration 49.5 uM, Number of replicates 2.0, Standard deviation 1.2236693461292836 %", "value": 22.2, "unit": "%"},
      {"measurement": "inhibition", "setting": "Thailand/16681/1984, Concentration 99.01 uM, Number of replicates 2.0, Standard deviation 0.043163767671764885 %", "value": 86.9, "unit": "%"},
      {"measurement": "inhibition", "setting": "Thailand/16681/1984, Concentration 198.0 uM, Number of replicates 2.0, Standard deviation 0.0596286869236367 %", "value": 96.8, "unit": "%"}
    ]},
    {"smiles": "COC1CN(C(=O)c2cc(Cl)ccc2NS(=O)(=O)c2ccc(Oc3ccccc3Cl)cc2)C1", "values": [
      {"measurement": "inhibition", "setting": "Thailand/16681/1984, Concentration 49.5 uM, Number of replicates 2.0, Standard deviation 0.43340110085934463 %", "value": 13.9, "unit": "%"},
      {"measurement": "inhibition", "setting": "Thailand/16681/1984, Concentration 99.01 uM, Number of replicates 2.0, Standard deviation 0.8668022017186893 %", "value": 27.6, "unit": "%"},
      {"measurement": "inhibition", "setting": "Thailand/16681/1984, Concentration 198.0 uM, Number of replicates 2.0, Standard deviation 1.1631532151634014 %", "value": 43.9, "unit": "%"}
    ]},
    {"smiles": "CNC(=O)c1cc(Cl)ccc1NS(=O)(=O)c1cccc(S(N)(=O)=O)c1", "values": [
      {"measurement": "inhibition", "setting": "Thailand/16681/1984, Concentration 49.5 uM, Number of replicates 2.0, Standard deviation 0.4003966624337367 %", "value": 1.73, "unit": "%"},
      {"measurement": "inhibition", "setting": "Thailand/16681/1984, Concentration 99.01 uM, Number of replicates 2.0, Standard deviation 1.0615056375609497 %", "value": 3.26, "unit": "%"},
      {"measurement": "inhibition", "setting": "Thailand/16681/1984, Concentration 198.0 uM, Number of replicates 2.0, Standard deviation 0.04640199433655389 %", "value": 5.28, "unit": "%"}
    ]},
    {"smiles": "CNC(=O)c1ccccc1NS(=O)(=O)c1ccc(Oc2ccccc2Cl)cc1", "values": [
      {"measurement": "inhibition", "setting": "Thailand/16681/1984, Concentration 49.5 uM, Number of replicates 2.0, Standard deviation 0.8338499147497574 %", "value": 0.494, "unit": "%"},
      {"measurement": "inhibition", "setting": "Thailand/16681/1984, Concentration 99.01 uM, Number of replicates 2.0, Standard deviation 3.066215993073902 %", "value": -2.05, "unit": "%"},
      {"measurement": "inhibition", "setting": "Thailand/16681/1984, Concentration 198.0 uM, Number of replicates 2.0, Standard deviation 2.7475277663160753 %", "value": -6.31, "unit": "%"}
    ]},
    {"smiles": "CNC(=O)c1cc(Cl)ccc1NS(=O)(=O)c1cccc(Oc2ccccc2)c1", "values": [
      {"measurement": "inhibition", "setting": "Thailand/16681/1984, Concentration 49.5 uM, Number of replicates 2.0, Standard deviation 1.273206391645472 %", "value": 8.45, "unit": "%"},
      {"measurement": "inhibition", "setting": "Thailand/16681/1984, Concentration 99.01 uM, Number of replicates 2.0, Standard deviation 0.33776821571418564 %", "value": 23.8, "unit": "%"},
      {"measurement": "inhibition", "setting": "Thailand/16681/1984, Concentration 198.0 uM, Number of replicates 2.0, Standard deviation 0.06600533651594093 %", "value": 89.9, "unit": "%"}
    ]},
    {"smiles": "O=C(c1cc(Cl)ccc1NS(=O)(=O)c1ccc(Oc2ccccc2Cl)cc1)N1CCCC1", "values": [
      {"measurement": "inhibition", "setting": "Thailand/16681/1984, Concentration 49.5 uM, Number of replicates 2.0, Standard deviation 0.3065647121254482 %", "value": 37.4, "unit": "%"},
      {"measurement": "inhibition", "setting": "Thailand/16681/1984, Concentration 99.01 uM, Number of replicates 2.0, Standard deviation 0.3046576515240273 %", "value": 55.4, "unit": "%"},
      {"measurement": "inhibition", "setting": "Thailand/16681/1984, Concentration 198.0 uM, Number of replicates 2.0, Standard deviation 0.40716687929743567 %", "value": 69, "unit": "%"}
    ]},
    {"smiles": "O=S(=O)(Nc1ccccc1)c1ccc(Oc2ccccc2Cl)cc1", "values": [
      {"measurement": "inhibition", "setting": "Thailand/16681/1984, Concentration 49.5 uM, Number of replicates 2.0, Standard deviation 1.8105423163556815 %", "value": 1.05, "unit": "%"},
      {"measurement": "inhibition", "setting": "Thailand/16681/1984, Concentration 99.01 uM, Number of replicates 2.0, Standard deviation 1.556829309720985 %", "value": 2.93, "unit": "%"},
      {"measurement": "inhibition", "setting": "Thailand/16681/1984, Concentration 198.0 uM, Number of replicates 2.0, Standard deviation 1.335088080503107 %", "value": 5.83, "unit": "%"}
    ]},
    {"smiles": "CNC(=O)[C@H]1CCCN1S(=O)(=O)c1ccc(Oc2ccccc2Cl)cc1", "values": [
      {"measurement": "inhibition", "setting": "Thailand/16681/1984, Concentration 49.5 uM, Number of replicates 2.0, Standard deviation 0.43290983719310167 %", "value": -4.62, "unit": "%"},
      {"measurement": "inhibition", "setting": "Thailand/16681/1984, Concentration 99.01 uM, Number of replicates 2.0, Standard deviation 1.120416310773355 %", "value": -4.38, "unit": "%"},
      {"measurement": "inhibition", "setting": "Thailand/16681/1984, Concentration 198.0 uM, Number of replicates 2.0, Standard deviation 0.24124704358981106 %", "value": -3.59, "unit": "%"}
    ]},
    {"smiles": "CCc1cccc(S(=O)(=O)Nc2ccc(Cl)cc2C(=O)NC)c1", "values": [
      {"measurement": "inhibition", "setting": "Thailand/16681/1984, Concentration 49.5 uM, Number of replicates 2.0, Standard deviation 0.31892086155653854 %", "value": 0.409, "unit": "%"},
      {"measurement": "inhibition", "setting": "Thailand/16681/1984, Concentration 99.01 uM, Number of replicates 2.0, Standard deviation 0.4824817381530084 %", "value": 0.666, "unit": "%"},
      {"measurement": "inhibition", "setting": "Thailand/16681/1984, Concentration 198.0 uM, Number of replicates 2.0, Standard deviation 0.7239504320191382 %", "value": 1.73, "unit": "%"}
    ]},
    {"smiles": "Cc1nc(C2CCN(C(=O)c3ccn([C@H]4CCCNC4)n3)CC2)n[nH]1", "values": [
      {"measurement": "inhibition", "setting": "Thailand/16681/1984, Concentration 49.5 uM, Number of replicates 2.0, Standard deviation 0.8219326667939915 %", "value": -4.42, "unit": "%"},
      {"measurement": "inhibition", "setting": "Thailand/16681/1984, Concentration 99.01 uM, Number of replicates 2.0, Standard deviation 0.15240671313806178 %", "value": -3.84, "unit": "%"},
      {"measurement": "inhibition", "setting": "Thailand/16681/1984, Concentration 198.0 uM, Number of replicates 2.0, Standard deviation 2.223365450237249 %", "value": -4.59, "unit": "%"}
    ]},
    {"smiles": "O=Cc1ccc(N2CCC(C(=O)NCCc3cccc(Br)c3)CC2)cc1", "values": [
      {"measurement": "inhibition", "setting": "[1]", "value": 11.8, "unit": "%"}
    ]},
    {"smiles": "O=Cc1ccc(N2CCC(C(=O)N3CC4C[C@H]5CC3C[C@H](C4)C5)CC2)cc1", "values": [
      {"measurement": "inhibition", "setting": "[1]", "value": 14.5, "unit": "%"}
    ]},
    {"smiles": "O=Cc1ccc(N2CCC(C(=O)Nc3ccccc3OCC(F)(F)F)CC2)cc1", "values": [
      {"measurement": "inhibition", "setting": "[1]", "value": 13.4, "unit": "%"}
    ]}
  ]
}
